SKN-1 inh – suppressors of acrylamide-induced Pgst-4::GFP reporter in worms, primary screen, SKN-1 inhibitor project, whole organism, uHTS, GFP/RFP fluorescence ratio, strain VP596. inhibition, % at 21.8 µM. AID 624304, 2012. actives 0.49% (n = 360,000). C. elegans VP596 Pgst-4::GFP/RFP ratio, 24 h;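 active = interference check ratio from 0.5 to 1.5 plus GFP to RFP signal ratio inhibition reaching or exceeding a fixed threshold, cut at about 30% in these data, passing the limit was not always enough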
Efflux pump inh – inhibitors of Candida efflux pumps in yeast, primary screen, S. cerevisiae, Nile Red, multiplex; S. cerevisiae Candida pump triplex; inhibition, % at 10 µM; actives 0.44% (n = 330,000);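 active = plate passing quality check with inhibition over a set limit, or well fluorescence over plate mean plus 4 SD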;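 also: Nile Red retained in pooled yeast measured as flow cytometry median fluorescence; 0% = buffer negative control and 100% = Enniatin B positive control; higher means more Nile Red kept so more efflux inhibition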
Mot1-301 SUMO – yeast Mot1-301 growth rescue at high temperature, primary screen, SUMOylation pathway inhibitor project, S. cerevisiae, ATP luminescence, 38.5C; actives 1% (n = 320,000); growth rescue, % at 18.8 µM; S. cerevisiae Mot1-301 growth rescue; percent above DMSO median, 100 means doubled;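 active = every valid replicate shows activation above 250% relative to neutral control wells; inactive = the rest, any valid replicate at or below 250%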;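 also: OY570 slx delta 5 strain wells were the positive control but not used for scaling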
HGIII-sPLA2 inh – human group III sPLA2 inhibitors, primary screen, biochemical, QFRET, BODIPY PC-A2 liposome substrate; QFRET BODIPY PC-A2 liposome hydrolysis, fluorescence; inhibition, % at 12.2 µM; actives 0.56% (n = 370,000);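 active = inhibition above mean plus 3 SD of compounds lying within the high and low control bounds, cut at about 19% in these data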;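 also: 0% = median of test compound wells and 100% = no enzyme DMSO wells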
Target sequence (Q9NZ20 whole entry, looked up): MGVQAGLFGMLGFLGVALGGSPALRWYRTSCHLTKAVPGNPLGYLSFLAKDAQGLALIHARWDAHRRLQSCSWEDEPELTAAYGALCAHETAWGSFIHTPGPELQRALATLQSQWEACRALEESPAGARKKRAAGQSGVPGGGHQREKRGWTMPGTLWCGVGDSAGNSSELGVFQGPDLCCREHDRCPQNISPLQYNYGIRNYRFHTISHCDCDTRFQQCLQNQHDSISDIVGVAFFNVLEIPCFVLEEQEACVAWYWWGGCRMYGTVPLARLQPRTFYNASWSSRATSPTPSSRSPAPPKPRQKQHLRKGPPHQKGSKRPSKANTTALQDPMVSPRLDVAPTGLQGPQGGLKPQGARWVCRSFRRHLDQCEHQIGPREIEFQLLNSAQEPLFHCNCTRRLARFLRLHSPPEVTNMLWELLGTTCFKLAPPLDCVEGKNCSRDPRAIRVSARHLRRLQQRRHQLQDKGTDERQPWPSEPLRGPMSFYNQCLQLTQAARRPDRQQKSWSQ
Yeast Mot1 SUMO – growth restoration of Mot1-301 yeast on galactose, dose response, SUMO pathway inhibitor project, whole organism, S. cerevisiae, ATP luminescence, cherry-picked samples | shares compounds with Mot1-301 SUMO | S. cerevisiae Mot1-301 galactose growth, 24 h; -100 = growth of slx-deleted rescue strain | growth activity, percent, % at 42 µM | 2,300 tested, under 10 active | AID 493004, 2010;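 active = Signal drops as the depositor expects, and the fitted half-maximal dose is no more than ten times the top valid tested dose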;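 also: more negative values mean stronger growth rescue toward the control strain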
* hit, by the source's call; . = no result given; + = active, no number. Only some compounds are listed: those with a hit (about 2.2% of all), similar ones and a draw of the others.

SMILES	SKN-1 inh	Efflux pump inh	Mot1-301 SUMO	HGIII-sPLA2 inh	Yeast Mot1 SUMO
Cc1occc1-c1nnc(SCC(=O)N[C@@H]2CCc3ccccc32)n1-c1ccccc1	.	.	.	-8	.
C=C(C)Cn1c(SCC(=O)N/N=C/c2ccccc2OCC(=O)O)nnc1-c1ccc(Br)cc1	17	0	572*	-8	0
CCOc1ccc(Br)cc1S(=O)(=O)N1CCC(C(N)=O)CC1	-2	0	438*	4	0
CCOC(=O)C1CCCN(C(=O)CCCn2nnnc2CN2CCOCC2)C1 (configuration not stated)	5	.	.	5	.
CCOC(=O)c1sc(N/N=C/c2ccc(N(C)C)cc2)nc1C	18	0	+	8	0
Cc1cc(C(=O)OCC(=O)Nc2cccc(S(N)(=O)=O)c2)c2ccccc2n1	0	0	647*	-12	0
O=C1CN(C(=O)COC(=O)c2ccccc2NCc2ccco2)c2ccccc2N1	-13	0	728*	-18	0
O=C(Nc1ccn(CCCNCCc2ccccn2)c(=O)n1)OCc1ccccc1	-1	.	.	15	.
Cc1ccc(NC(=S)NC(=O)Cc2ccccc2)c(O)c1	-4	0	-5	-6	.
O=S(=O)(Nc1ccc(-c2nc3cccnc3s2)cc1)c1cc(F)ccc1F	5	0	370*	-26	-1
O=[N+]([O-])c1cncc([N+](=O)[O-])c1Nc1ccccc1Cl	11	0	813*	1	0
O=C(CSc1cccc2cccnc12)Nc1cc(C(=O)O)cc(C(=O)O)c1	-17	0	577*	5	1
CSCCc1nc(SCC(=O)Nc2nnc(C)s2)[nH]c1C	-1	0	+	-8	1
O=C(Nc1ccc([N+](=O)[O-])cc1)c1ccc(Cn2cc([N+](=O)[O-])cn2)cc1	-6	0	19	2	.
CCOc1ccc(NC(=O)CNc2ccc(C)cc2Cl)cc1	17	0	811*	-9	-1
CCn1cc(CCCC(=O)NCc2ccccc2OC)c2ccccc21	-5	0	888*	-11	0
Nc1nc(=S)ss1	0	.	.	9	.
COC(=O)C1=C(C(=O)OC)[C@@H]2N(C)c3ccccc3[C@@]23C[C@@H](CO)N(C(=O)C2CCC2)C3=N1	-9	0	-3	2	.
CC(=O)NCc1c(Cl)cccc1-n1cccc1	6	0	785*	2	0
Oc1ccccc1	.	.	.	5	.
O=[N+]([O-])c1ccc(Cl)c(S(=O)(=O)Nc2ccc(-c3ccc(N4CCOCC4)nn3)cc2)c1	4	0	-3	2	.
COc1ccccc1/C=C/C(=O)c1c2c(c(C)[nH]c1=O)CCCC2	-10	0	-13	-7	0
Cc1cccc(N2CCN(C(=O)CN3C(=O)NC(C)(C)C3=O)CC2)c1C	10	0	527*	5	0
CCc1cc2c(NCCO)ncnc2s1	20	0	+	5	0
COCCN(C(=O)COC(=O)c1ccccc1Cc1ccccc1)c1c(N)n(Cc2ccccc2)c(=O)[nH]c1=O	-11	0	-9	-22	.
SMILES	SKN-1 inh	Efflux pump inh	Mot1-301 SUMO	HGIII-sPLA2 inh	Yeast Mot1 SUMO
N#CC(C#N)=C1C=CC=CN1/C(=C\c1ccccc1Cl)C(=O)c1ccccc1	7	0	600*	15	-2
C=CCNc1nc(-c2ccccn2)nnc1-c1ccccc1	17	0	-11	0	.
CCOc1ccc(CCNC(=O)COC(=O)c2cccc(OC)c2O)cc1OCC	-7	0	541*	-4	0
Cc1cc(=O)oc2cc(OC(C)C)ccc12	-2	0	1	-2	.
CCC(=O)N(c1nnc(SCC(=O)Nc2sccc2C(N)=O)s1)C1CC1	-1	.	.	2	.
COc1cc2c(cc1OC)-c1cc(Nc3ccc(N(C)C)cc3)nc(=O)n1CC2	8	0	-16	6	.
Cc1c(NC(=O)c2cc(-c3ccccc3O)on2)c(=O)n(-c2ccccc2)n1C	-11	0	441*	-2	0
COc1ccccc1/C=c1\sc2nc(-c3ccco3)nn2c1=O	12	0	65	.	.
COc1cc(/C=C2/SC(=S)N(Cc3ccccc3)C2=O)ccc1OCC(=O)O	-4	0	-7	-42	.
COc1cccc(OC)c1C(=O)Nc1ccc2c(c1)N(S(=O)(=O)c1cccs1)CCC2	-3	0	490*	7	0
O=C(NC(Cc1ccccc1)C(=O)N1CCN(c2ccccc2O)CC1)c1ccccc1 (configuration not stated)	16	.	.	4	.
CC(C)[N+]1(C)[C@@H]2CC[C@@H]1CC(OC(=O)C(CO)c1ccccc1)C2 (some centres not stated)	-21	0	371*	-3	0
CCCc1cc(=O)oc2c3c(cc(OCC(=O)N[C@@H](C)C(=O)O)c12)OC(C)(C)CC3	6	0	0	1	.
CCn1cc(C(=O)NCc2ccc(C)cc2)c(=O)c2cc(S(=O)(=O)N(C)C)ccc21	-10	0	-12	11	.
CC1=C(C(=O)N2CCOCC2)C(c2ccc(O)cc2)NC(=S)N1 (configuration not stated)	6	-1	583*	7	0
Cc1ccc(NC(=O)c2ccc(CN3CC(=O)N4CCCCC4C3=O)cc2)c(C)c1 (configuration not stated)	6	0	-16	5	.
O=C(OCC(=O)N1CCN(Cc2ccccc2)CC1)c1ccc(Cl)cc1	-13	0	450*	-5	1
CC1=C(C)CS(=O)N(S(=O)(=O)c2ccc(Cl)cc2)C1 (configuration not stated)	-2	0	724*	3	-1
Cc1cc(NC(=O)C(C)SCC(=O)OCC(=O)Nc2c(C)cccc2C(C)C)no1 (configuration not stated)	-9	0	4	-4	.
CC1=C(C(=O)N2CCOCC2)C(c2ccc(-c3ccccc3)cc2)NC(=S)N1 (configuration not stated)	2	0	-7	12	.
CCc1nccn1S(=O)(=O)c1cc(OC)ccc1OC	17	0	499*	3	1
CC1(C2CC(=O)c3c(O)ccc(O)c3C2)OCCO1 (configuration not stated)	6	.	.	-8	.
CCCN1C(=O)c2[nH]nc(-c3cc(Cl)c(C)cc3O)c2C1c1ccc(O)c(OC)c1 (configuration not stated)	9	0	571*	-25	0
O=C(Oc1ccccc1)c1ccc(NC(=O)c2ccco2)cc1	2	0	-4	-2	.
C=CCOc1ccc(C=Nc2ccc(C)c(Cl)c2)c(O)c1	13	0	130	3	.

Screening results from PubChem BioAssay.
